JMJD2A Tudor inh – qHTS Assay for Inhibitors of JMJD2A-Tudor Domain; Lysine-specific demethylase 4A (Homo sapiens), O75164; AlphaScreen JMJD2A-Tudor / H3K4me3 peptide binding; Potency, µM (series often up to 114 µM), most hits filed as inhibitors; 4.4% of 390,000 active; AID 504339, 2011; further: nearly all actives have a fitted effect of over 50% in size
CtBP-E1A blk – qHTS Assay for Inhibitors of the CtBP/E1A Interaction | CtBP / adenovirus E1A interaction (AlphaScreen) | AlphaScreen GST-E1A/His-CtBP binding, 1536-well; hits give low values | activity change, % (no concentration beside the values) | 0.49% of 340,000 active | AID 651724, 2012; in the data active means activity change below about -65%; inconclusive means mostly about -30% to -63%
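Homogeneous bead-based format: GST-tagged E1A captured on glutathione donor beads, His-tagged CtBP on nickel acceptor beads; compounds precede bead addition by 2 h at 37 °C.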
HP1b binding inh – HTS for Inhibitors of HP1-beta Chromodomain Interactions with Methylated Histone Tails | 0.56% of 390,000 active | Chromobox protein homolog 1 (Homo sapiens), P83916 | Potency, µM (highest dose often 114 µM), hits mostly inhibitors | AlphaScreen HP1-beta / biotin-H3K9me3 peptide binding; further: nearly all actives have a fitted effect of over 70% in size
Target sequence (P83916 whole entry, looked up): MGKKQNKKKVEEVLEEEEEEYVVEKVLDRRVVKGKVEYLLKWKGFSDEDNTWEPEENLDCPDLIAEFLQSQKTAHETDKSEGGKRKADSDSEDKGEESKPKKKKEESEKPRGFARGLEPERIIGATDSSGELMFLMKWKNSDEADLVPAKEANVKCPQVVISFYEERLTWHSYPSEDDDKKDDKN
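HP1-beta protein (50 nM final) preincubated 30 min at room temperature with biotinylated H3(1-18)K9me3 peptide (50 nM) in PBS pH 7.4, 0.01% Tween-20, then compound added for 30 min. AlphaScreen streptavidin donor/nickel chelate acceptor beads (10 ug/mL final), 30 min dark, luminescence read.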
BAZ2B block – qHTS Assay for Inhibitors of BAZ2B | AID 504333, 2011 | AlphaScreen BAZ2B-H3K14Ac peptide displacement | Potency, µM (titrated, usually from 114 µM), hits mostly inhibitors | Bromodomain adjacent to zinc finger domain protein 2B (Homo sapiens), Q9UIF8 | 4.4% of 360,000 active; further: nearly all actives have a fitted effect of over 60% in size
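Complex of BAZ2B and biotin-H3K14Ac (50 nM apiece) forms over 30 min at RT, then faces library compounds up to 110 uM for another 30 min; AlphaScreen beads added, 20 min dark incubation, luminescence read.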
Six1-Eya2 blk – qHTS Assay for Inhibitors of the Six1/Eya2 Interaction | Homeobox protein SIX1 (Homo sapiens) + Protein phosphatase EYA2 (Homo sapiens), … | AlphaScreen GST-Six1/His-Eya2 binding, biochemical; hits give low values | activity change, % (no concentration beside the values) | 0.56% of 360,000 active | AID 651725, 2012; in the data active means activity change below about -65%; inconclusive means mostly about -30% to -63%
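Compounds are tested against tagged Six1 and Eya2 proteins bridged by glutathione donor and nickel acceptor beads; after a one-hour incubation at 37 °C without light, AlphaScreen emission is recorded.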
G9a inh – qHTS Assay for Inhibitors of Histone Lysine Methyltransferase G9a; G9a H3K9 monomethylation, AlphaScreen, 2 h; Potency, µM (series often up to 102 µM), hits mostly inhibitors; Histone-lysine N-methyltransferase EHMT2 (Homo sapiens), Q96KQ7; 8.8% of 350,000 active; AID 504332, 2011; further: nearly all actives have a fitted effect of over 75% in size
Target sequence (Q96KQ7 913-1193 limits assumed): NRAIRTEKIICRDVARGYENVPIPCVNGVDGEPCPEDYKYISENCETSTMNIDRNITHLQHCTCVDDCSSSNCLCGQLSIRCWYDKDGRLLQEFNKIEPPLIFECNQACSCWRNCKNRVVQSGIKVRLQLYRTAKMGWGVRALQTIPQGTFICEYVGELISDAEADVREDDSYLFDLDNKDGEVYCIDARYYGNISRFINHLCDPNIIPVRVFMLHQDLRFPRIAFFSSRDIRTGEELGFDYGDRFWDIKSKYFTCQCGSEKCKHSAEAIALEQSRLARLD
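Chemiluminescent proximity detection of H3K9 monomethylation, read after 10 min bead incubation in the dark. Reaction: 20 nM G9a, 500 nM biotin-H3K9 peptide, 20 uM SAM cofactor, 2 h, room temperature, following 15 min enzyme-compound preincubation.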
Each line names hits and unclear results; the compound was inactive in the other large screens. Shown are actives, neighbours in structure and some others; about 10% of the full set was active somewhere. Unless noted, the call rests on the fitted dose curve; in most records, active means well fitted inhibition curve with a large enough effect; inconclusive means small, poorly fitted or top-dose-only effect; inactive means no such curve, though single readings can be large or run the other way.

COc1ccc(N2CCN(C(=O)c3ccc(S(=O)(=O)N4CCCCCC4)cc3)CC2)cc1	JMJD2A Tudor inh inconclusive, G9a inh inconclusive
O=C(O)c1nccnc1C(=O)Nc1ccc(S(=O)(=O)N2CCOCC2)cc1	JMJD2A Tudor inh inconclusive, G9a inh 45µM
CCCCCCC=C1CCC(CN2CCCC2)C1=O (stereo unspecified)	none (no result: JMJD2A Tudor inh, HP1b binding inh, BAZ2B block, G9a inh)
COc1cc(/C=C/C(C)=NNc2ccccc2)ccc1O	JMJD2A Tudor inh 50µM, HP1b binding inh inconclusive (no result: BAZ2B block, G9a inh)
COc1ccc(-c2ccc(CCC(=O)O)n2-c2cc(OC)ccc2OC)cc1	none (no result: JMJD2A Tudor inh, HP1b binding inh, BAZ2B block, G9a inh)
COc1ccc(Nc2cc(C(=O)NCCCN3CCOCC3)c3ccccc3n2)c(OC)c1	JMJD2A Tudor inh inconclusive
CC1CCC(=O)N(CCC#N)CC1 (stereo unspecified)	G9a inh 50.1µM
Cc1cccc(-c2ccc(NC(=O)C3CCN(CC4CC4)CC3)cc2)c1	none (no result: G9a inh)
Cc1c(C(c2cccc([N+](=O)[O-])c2O)c2c(C)n(C)n(-c3ccccc3)c2=O)c(=O)n(-c2ccccc2)n1C	none
CCOC(=O)c1noc2nc(C)n(CC(=O)Nc3cccc(OC)c3)c(=O)c12	none (no result: CtBP-E1A blk, Six1-Eya2 blk)
COc1cc2cc3c(N)c(C(=O)NCc4ccco4)sc3nc2cc1OC	CtBP-E1A blk inconclusive, Six1-Eya2 blk inconclusive, G9a inh 28µM
CC(=O)C1=C(O)C(=O)N(c2ccc(Br)cn2)C1c1ccc(Br)cc1 (stereo unspecified)	JMJD2A Tudor inh 22.4µM, BAZ2B block inconclusive, G9a inh 56.2µM (no result: CtBP-E1A blk)
CC1CCCN(CCCOc2ccccc2-c2ccccc2)C1 (stereo unspecified)	JMJD2A Tudor inh 1.1µM, HP1b binding inh inconclusive, BAZ2B block 40µM, G9a inh 11µM
Cc1cccc(OCc2nnc(SCCC(=O)O)n2-c2ccccc2)c1	BAZ2B block 79µM
Cc1ccc(N2CC(C(=O)Nc3nnc(SCCN4CCOCC4)s3)CC2=O)cc1 (stereo unspecified)	G9a inh inconclusive
NCCCCCc1nnc(SCC(=O)c2ccc(Cl)cc2)o1	G9a inh 50µM
O=C1c2cc(Cl)ccc2-c2c(O)cc(Cl)cc21	JMJD2A Tudor inh inconclusive (no result: BAZ2B block, G9a inh)
O=C1/C(=C/C=C/c2ccco2)SC(=S)N1c1ccc(O)cc1	CtBP-E1A blk inconclusive, HP1b binding inh 28.2µM, BAZ2B block 31.6µM, Six1-Eya2 blk inconclusive, G9a inh 12.6µM
CC(=O)c1cccc(OCC(O)CNCC2CCCCC2)c1 (stereo unspecified)	JMJD2A Tudor inh 8.9µM, HP1b binding inh 71µM, BAZ2B block 56µM
Cc1cc(S(=O)(=O)Nc2ccc(O)c(Sc3nc4ccccc4s3)c2)ccc1Cl	JMJD2A Tudor inh inconclusive, BAZ2B block inconclusive (no result: CtBP-E1A blk, Six1-Eya2 blk)
Cc1ccc(NS(=O)(=O)c2ccc3c(c2)CCC(C)(C)O3)cc1C	none (no result: CtBP-E1A blk, HP1b binding inh, BAZ2B block, Six1-Eya2 blk, G9a inh)
Cc1cc2c(cc1C)NC(CC(=O)Nc1cccc(C)c1C)C(=O)N2 (stereo unspecified)	none (no result: CtBP-E1A blk, Six1-Eya2 blk)
CC(=O)Oc1ccc(C(=O)[C@H]2[C@H]3C(=O)N(c4ccc(C)cc4)C(=O)[C@H]3[C@@H]3C=CC=NN32)cc1	JMJD2A Tudor inh inconclusive, G9a inh 3.5µM
COC(=O)c1[nH]c2cc(OC)ccc2c1N=CN(C)C	G9a inh 39.8µM (no result: CtBP-E1A blk)
COC(=O)c1[nH]c2ccc(Br)cc2c1NC(=O)CN1CCCc2ccccc21	none
O=C(/C(=C/O)N=Nc1ccccc1Cl)c1ccccc1	HP1b binding inh 32µM, BAZ2B block 13µM, G9a inh 40µM (no result: CtBP-E1A blk)
COc1cccc(C(C[N+](=O)[O-])c2c(C)[nH]n(-c3ccccc3)c2=O)c1 (stereo unspecified)	BAZ2B block inconclusive, G9a inh 10µM
CCn1c(CCCCc2n[nH]c(=S)n2CC)n[nH]c1=S	JMJD2A Tudor inh 4.47µM, HP1b binding inh inconclusive, G9a inh 20µM
C=CCNCCCOc1ccc(C)cc1Br	none
COc1ccc(CN2CCN(Cc3cccc(Oc4ccccc4)c3)CC2)c(OC)c1OC	JMJD2A Tudor inh 4µM, HP1b binding inh 25µM, BAZ2B block 20µM, G9a inh 45µM
CC(C)n1c(SCC(=O)NC2CC2)nnc1-c1ccco1	none
C=CCn1c(SCC(=O)NCc2ccc3c(c2)OCO3)nnc1-c1cccnc1	none
S=c1[nH]nc(-c2cc(-c3ccccc3)n[nH]2)n1/N=C/c1ccc(Cl)c(Cl)c1	JMJD2A Tudor inh 50µM, BAZ2B block 45µM, G9a inh inconclusive
C/C(=N\NC(=O)c1ccc(Br)o1)c1cc2c(cc1NC(=O)CCC(=O)O)OCO2	BAZ2B block inconclusive, G9a inh 3.16µM
Cc1ccc(-c2nc(C#N)c(NCc3cccc4c3OCO4)o2)cc1	JMJD2A Tudor inh inconclusive, HP1b binding inh inconclusive, BAZ2B block inconclusive, G9a inh 10µM
COC(CNC(=O)c1cccc(-n2c(=S)[nH]c3cc(Cl)ccc3c2=O)c1)OC	BAZ2B block inconclusive
COc1cc2[nH]c(=S)nc(NCc3cccs3)c2cc1OC	CtBP-E1A blk -89.5, Six1-Eya2 blk -84.5, G9a inh 28.2µM
COc1cccc(C=Nc2cccnc2)c1O	G9a inh inconclusive (no result: JMJD2A Tudor inh, CtBP-E1A blk, HP1b binding inh, Six1-Eya2 blk)
c1coc(-c2nc3ccccn3c2Nc2ccc3c(c2)OCCO3)c1	JMJD2A Tudor inh 56µM, HP1b binding inh inconclusive, BAZ2B block 45µM, G9a inh 13µM (no result: CtBP-E1A blk, Six1-Eya2 blk)
CC1=CC(C)(C)N(C(=O)CSc2nncn2C)c2ccccc21	none
COc1ccc(N(CC(=O)Nc2cccc(C)c2C)S(=O)(=O)c2c(C)n[nH]c2C)cc1	CtBP-E1A blk -66, Six1-Eya2 blk inconclusive
COc1cc(/C=N/NC(=O)C2(O)c3ccccc3-c3ccccc32)ccc1O	G9a inh inconclusive
O=C(O)c1ccc(S(=O)(=O)c2ccc3c(c2)C(=O)N(NC(=O)c2ccncc2)C3=O)cc1	G9a inh 50.1µM
Fc1ccc(Br)cc1C1C=C(c2ccc(Br)cc2)Nc2ncnn21 (stereo unspecified)	none
COc1ccc2nc(C)cc(SCC(=O)N/N=C/c3ccccc3)c2c1	Six1-Eya2 blk inconclusive, G9a inh inconclusive
CC(C)NC(=O)Nc1ccc2c(c1)C(=O)N([C@H](C)CO)C[C@@H](C)[C@@H](CN(C)C(=O)NC1CCCCC1)O2	none (no result: BAZ2B block, G9a inh)
CCCc1ccc(-c2cc(N)n[nH]2)cc1	BAZ2B block 79µM
CCOc1cc(/C=C2/C(=O)ON=C2C)cc(Br)c1O	BAZ2B block 16µM, G9a inh 45µM (no result: CtBP-E1A blk)
O=C(Nc1ccc(S(=O)(=O)N2CCCCC2)cc1)C1CC(=O)N(c2ccccc2)C1 (stereo unspecified)	none
CCN1C(=O)/C(=C2\SC(=S)N(CC3CCCO3)C2=O)c2ccccc21 (stereo unspecified)	BAZ2B block 10µM, G9a inh 4µM (no result: JMJD2A Tudor inh, CtBP-E1A blk, HP1b binding inh, Six1-Eya2 blk)
